Many of the other results were omitted from the sample, so hits are more common in it than they were.
LmPK inhibitor – blocks Leishmania mexicana pyruvate kinase activity. Potency, µM (titrated, usually from 57.5 µM), inactives show at the top dose activity change, negative = inhibition, actives largely listed as inhibitors. AID 1721. purified LmPK, Kinase-Glo ATP luminescence, 1 h. 290,000 tested, 0.37% active. Q27686; note: potency is the fitted concentration of half-maximal effect; % is set by controls: 0 for no effect and ±100 for the full control effect
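0.1 nM LmPK, 0.5 mM PEP, 0.1 mM ADP; 50 mM imidazole pH 7.2, 7 mM MgCl2, 50 mM KCl; 1 h RT. Kinase-Glo luminescence readout, normalized to no-enzyme (full inhibition) and uninhibited wells.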
RE007 growth inh – less growth of the S. pombe RE007 Vpr strain; 360,000 tested, 0.21% active; S. pombe RE007 Vpr strain, BacTiter-Glo ATP luminescence, 24 h; AID 651644; Potency, µM (doses to about 92.2 µM), for inactives: at the top dose activity change, negative = less growth, usual class: inhibitors; active = well fitted falling curve with a large enough effect; inconclusive = small, poorly fitted or top-dose-only effect; inactive = no such curve, though single readings can be large or run the other way; note: potency is the fitted concentration of half-maximal effect; % is set by controls: 0 for no effect and ±100 for the full control effect; nearly all actives have a fitted effect of over 50% in size
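Fission yeast strain RE007, carrying one chromosomally integrated HIV-1 vpr copy, was seeded at OD 0.01 in PMG+AL medium with 23 nL pinned compound. After 24 h at 30 °C and 99% humidity, viability was read by BacTiter-Glo luminescence.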
Shiga toxin inh – Shiga toxin inhibition; Vero cells, Shiga toxin protein synthesis inhibition reporter; 290,000 tested, 9.2% active; inhibition, % at 38.7 µM; in the data active = inhibition mostly above about 28%, no sharp cut-off; inactive = mostly below about 43%; note: 0% is about no effect
Giardia FBPA inh – blocks Giardia fructose-bisphosphate aldolase activity. purified Giardia FBPA. Potency, µM (doses to about 59.6 µM), for the others: at the highest dose activity, negative = inhibition, most hits filed as inhibitors. 290,000 tested, 0.71% active; note: potency is the fitted concentration of half-maximal effect; % is set by controls: 0 for no effect and ±100 for the full control effect; nearly all actives have a fitted effect of over 55% in size
Target sequence (A8B2U2 whole entry, looked up): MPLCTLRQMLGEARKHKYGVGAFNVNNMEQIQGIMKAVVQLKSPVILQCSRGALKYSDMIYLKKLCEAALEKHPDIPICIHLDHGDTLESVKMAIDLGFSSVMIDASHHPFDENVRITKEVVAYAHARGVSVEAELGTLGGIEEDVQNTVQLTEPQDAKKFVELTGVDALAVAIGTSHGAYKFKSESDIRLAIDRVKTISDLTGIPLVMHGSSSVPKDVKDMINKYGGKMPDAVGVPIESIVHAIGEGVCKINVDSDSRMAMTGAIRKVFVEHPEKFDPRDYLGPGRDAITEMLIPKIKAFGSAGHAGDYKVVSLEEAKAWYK
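Giardia FBPA (40 nM reagent) was preincubated 10 min at RT with compound (up to 57.5 uM final), then substrate plus GAPDH/TPI/NAD/arsenate coupling system with diaphorase/resazurin was added; resorufin fluorescence (525/598 nm) was read after 20 min.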
TbPYK inhibitor – T. brucei pyruvate kinase inhibition; Q57TT1; Potency, µM (titrated, usually from 76.8 µM), for inactives: at the highest dose activity, negative = inhibition, hits mostly inhibitors; 410,000 tested, 0.12% active; TbPYK enzyme, Kinase-Glo Plus ATP luminescence, 45 min; note: potency is the fitted concentration of half-maximal effect; % is set by controls: 0 for no effect and ±100 for the full control effect; nearly all actives have a fitted effect of over 50% in size
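Luminescence from Kinase-Glo Plus, added after a 45-minute room-temperature reaction, served as the end-point read-out. The enzyme and substrate were preincubated with compound before ADP (130 uM final) initiated turnover. Concentration-effect curves came from normalized qHTS data.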
Cycloheximide cs – counter-screen for Shiga toxin inhibitors: cycloheximide protein synthesis inhibition; cell reporter, cycloheximide protein synthesis inhibition counterscreen; 300,000 tested, 12% active; max response, %; AID 2314; in the data active = max response mostly above about 13%, no sharp cut-off; inactive = mostly below about 14%; note: read at 38.3 µM for the half of the compounds with a filed dose; 0% is about no effect
Starred values were filed as active, the others as inactive; ? = inconclusive; · = no result given; ! = a repeat was not active; [ ] = another dose, or the depositor's remark. Unless noted, calls come from the whole dose curve; as a rule, active = well fitted curve in the direction sought with a large enough effect; inconclusive = small, poorly fitted or top-dose-only effect, or another doubt; inactive = no such curve, though single readings can be large; an effect the other way counts as inactive or inconclusive.

SMILES	LmPK inhibitor	RE007 growth inh	Shiga toxin inh	Giardia FBPA inh	TbPYK inhibitor	Cycloheximide cs
CC1=Nc2cc([N+](=O)[O-])ccc2NC(C)(C)C1	-1%	-10%	115*	-27%	-3%	62*
COc1cc(/C=C2/C(=N)N3N=C(CC(=O)N4CCOCC4)SC3=NC2=O)ccc1OCc1ccccc1F	2%	-2%	43	·	1%	26*
Nc1ccccc1Oc1ccc2ccccc2c1	4%	35%	42*	-4%	2%	14
CCOC(=O)CSc1nc(C)c2ccccc2n1	-5%	-18%	67	-2%	-3%	11*
CC(=O)c1c(C)[nH]c(C(=O)COC(=O)CCCOc2ccccc2)c1C	4%	19%	-4	0%	-4%	-4
CC(C)(C)n1nnnc1C(c1cccnc1)N1CCOCC1 (configuration not stated)	3%	-11%	-11	3%	-1%	-1
CCOC(=O)c1sc(Nc2nc3c(OC)cccc3s2)cc1C	2%	0%	108*	-19%	-12%	53*
Cc1cc(C(=O)CSc2nc3ccccc3c(=O)[nH]2)c(C)n1CC1CCCO1 (configuration not stated)	1%	6%	143*	0%	-7%	43*
CCOc1ccccc1NC(=O)N1CCC(N2CCN(Cc3ccccc3)C(=O)C2=O)CC1	·	·	·	·	2%	·
CCN(CC)c1ccc(/C=N/N2C(=O)c3ccccc3C2=O)cc1	-11%	-1%	24	2%	-9%	7
COc1ccc(NC(=O)c2cc3ccccc3o/c2=N\NS(=O)(=O)c2ccc(C)cc2)cc1	-3%	4%	100*	?	-22%	48*
CCOC(=O)c1cnc2ccc(C(=O)OC)cc2c1Nc1ccccc1CC	·	·	·	·	2%	·
CCCCCC(=O)Nc1ccc(-c2csc(N)n2)cc1	3%	-15%	123*	-17%	-1%	57*
COc1ccccc1N1CCN(C(=O)CCCCCn2c(=O)[nH]c3ccsc3c2=O)CC1	-1%	2%	-8	5%	-1%	1
COc1cccc(/C=N/NC(=O)NC2CCCCC2)c1O	-2%	6%	52*	1%	-7%	34*
CCc1cccc(C)c1NC(=O)C1CCN(S(=O)(=O)c2c(C)noc2/C=C/c2c(C)cc(C)cc2C)CC1	·	·	·	·	2%	·
O=C(CCCn1c(=O)c2ccccc2n(CC(=O)Nc2cccc(Cl)c2)c1=O)NCc1ccc2c(c1)OCO2	·	·	·	·	-4%	·
CC(C)Cc1cc(C(=O)Nc2cccc(O)c2)no1	?	-18%	13	1%	-12%	10
O=C(CSc1ncn[nH]1)Nc1ccc(Br)cc1F	1%	10%	40	21%	-3%	25*
Cc1ccc2oc(C(=O)N(C)CCC(O)c3ccccc3)c(C)c2c1 (configuration not stated)	-2%	-12%	22*	-9%	-3%	13
COc1ccc2nc3oc(C(=O)Nc4ccc(OC)c(OC)c4)cc3cc2c1	22µM*	-8%	-1	0%	-26%	-1
CC(=O)c1cccc(OCc2cc(C(=O)NCc3nc(C)c(C)s3)no2)c1	-1%	13%	83*	·	-5%	40*
CCCCCC(=O)N1C[C@H](O)[C@@H](n2cc(COC(=O)c3ccccc3)nn2)C[C@@H]1c1ccc(Cl)cc1	·	-4%	·	·	5%	·
CCC/C=N/NC(=O)c1cc(-c2ccccc2)nc2ccccc12	4%	7%	-12	5%	3%	-6
Cc1ccccc1CN1C(=O)CS/C1=N/N=C/c1ccco1	5%	-8%	-12	-15%	0%	-1
SMILES	LmPK inhibitor	RE007 growth inh	Shiga toxin inh	Giardia FBPA inh	TbPYK inhibitor	Cycloheximide cs
COc1ccc2c(c1)oc(=O)c1cc(OC)ccc12	-12%	-5%	52*	0%	-9%	26*
Cc1ccc(C(=O)NNc2c3ccccc3nc3ccccc23)cc1	-5%	-16%	85*	-7%	-2%	41*
COc1ccc(S(=O)(=O)NCCc2csc3nc(-c4ccc(Cl)cc4)nn23)cc1C	·	·	·	·	3%	·
COc1ccc(CC(=O)O/N=C(\N)c2ccc(Br)cc2)cc1OC	-1%	3%	10	5%	0%	-3
COC(=O)Cc1ccc(NC(=S)Nc2ccccn2)cc1	8%	8%	74*	-15%	-4%	31*
CC(=O)N1CCCC(c2cc(C(=O)Nc3ccccc3)no2)C1 (configuration not stated)	·	-18%[18.4 µM]	·	·	-14%	·
CCc1ccc2oc(-c3cc(N)ccc3O)nc2c1	?	?	15	-2%	-21%	18*
O=C(CCC(=O)c1cccs1)NCc1cccc(Cl)c1	·	11%	·	·	-2%	·
O=C(CSc1ccc(F)cc1)N1CCOCC1	0%	-10%	-3	7%	1%	-3
COc1ccc(C(=O)Nc2cccc(S(=O)(=O)NCc3ccco3)c2)cc1	·	-11%	·	·	-5%	·
O=C(/C=C/c1ccco1)Nc1ccc(N2CCCC2)cc1	-17%	3%	66*	1%	-23%	68*
O=C(COc1ccc(F)cc1)N1CCc2ccccc2C1	0%	1%	26	-1%	-4%	32*
O=C(Nc1ccc2c(c1)OCCO2)c1ccc(CN2CCOCC2)cc1	-5%	-5%	73*	7%	1%	50*
COc1ccc(CNC(=O)CN=C2NC(=O)C(c3ccccc3)(c3ccccc3)N2)cc1	-1%	0%	31*	5%	2%	11
O=C(c1ccccc1)c1c[nH]c2cc3c(cc2c1=O)OCCO3	-7%	-4%	45*	5%	-13%	17*
O=C(NCc1ccc2c(c1)OCO2)c1cc(COc2c(F)cccc2F)on1	1%	40%	42	-5%	0%	37*
O=C(NC1CCCCCCC1O)c1ccccc1 (configuration not stated)	·	3%	·	·	-3%	·
COc1cc(C2Nc3cccc4cccc(c34)N2)ccc1O	-22%	4%	-11	?	-4%	0
CC(NC(=O)/C(=C/c1ccc2c(c1)OCO2)NC(=O)c1cccc([N+](=O)[O-])c1)C(=O)O (configuration not stated)	-7%	-12%	-13	15%	3%	19
CCc1ccccc1NC(=O)Nc1nnc(N2CCCC2)s1	·	·	·	·	2%	·
O=C(Nc1ccc(Cl)cc1)N1CCC(c2nc(-c3ccccc3Cl)no2)CC1	8%	-11%	10	6%	2%	15
CCO[C@H]1OC(C(=O)Nc2ccccc2)=C[C@@H](C)[C@@H]1CCCO	-2%	1%	6	5%	2%	11*
COc1ccc(NC(=O)CCCn2c(=O)oc3ccccc32)cc1Cl	-3%	-7%	64*	-10%	-8%	66*
CCc1ccc(NC(=O)CCc2ccc(CC)o2)cc1	2%	3%	·	3%	0%	14*
Cc1ccc(OCCCC(=O)Nc2ccc3c(c2)OCO3)cc1	-1%	-8%	-8	1%	-10%	-4
